Source: PubChem (National Center for Advancing Translational Sciences (NCATS))
DT40 TDP1 no CPT = qHTS for Inhibitors of human tyrosyl-DNA phosphodiesterase 1 (TDP1): qHTS in cells in absence of CPT; DT40 Tdp1-/- hTDP1 cells, no CPT, ATP luminescence, 48 h; Potency, µM (titrated, usually from 46.2 µM), for the others: at the highest dose activity change, negative = growth inhibition, actives largely listed as inhibitors; 15% of 420,000 active; AID 686978, 2013; also: nearly all actives have a fitted effect of over 55% in size
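No-CPT arm: Tdp1-/-;hTDP1 DT40 cells (400/well) plus compounds, incubated ≥48 hr at 37 °C. Readout CellTiter-Glo luminescence.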
ELG1 DNA repair = blocks ELG1-dependent DNA repair in HEK293T cells. HEK293T ELG1-luciferase reporter, luminescence, 16 h; DNA damage induced by 5-fluorouridine. Potency, µM (doses to about 46.1 µM), without a hit: top-dose activity change, negative = inhibition, hits mostly inhibitors. 2.3% of 330,000 active; also: nearly all actives have a fitted effect of over 55% in size
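5-Fluorouridine DNA damage + compound/DMSO, 2,000 cells/well, 16 h, 37 °C/5% CO2. ONE-Glo, 30 min RT, luminescence. Readout = decrease in reporter signal.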
TDP1 cell CPT = growth inhibition of DT40 Tdp1-/-;hTDP1 cells with camptothecin (screen for TDP1 inhibitors); 12% of 420,000 active; chicken DT40 Tdp1-/-;hTDP1 cells + 20 nM CPT, ATP luminescence, 48 h; AID 686979; Potency, µM (series often up to 46.2 µM), without a hit: at the top dose activity change, negative = growth inhibition, hits mostly inhibitors; also: nearly all actives have a fitted effect of over 55% in size
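Cell growth measured by CellTiter-Glo luminescence after a minimum 48 h, 37 C compound exposure with 20 nM CPT in Tdp1-knockout DT40 cells stably expressing hTDP1, seeded 400/well; qHTS titration format.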
RORg inh = ROR gamma (mouse) transcription inhibition. Drosophila S2 Gal4-RORgamma UAS-luciferase reporter, 20 h. Potency, µM (doses to about 53.6 µM), for the others: at the highest dose activity change, negative = inhibition, hits mostly inhibitors. 5.4% of 310,000 active. AID 2551; also: nearly all actives have a fitted effect of over 60% in size
Target sequence (P51450 whole entry, looked up, the tested form may be a part): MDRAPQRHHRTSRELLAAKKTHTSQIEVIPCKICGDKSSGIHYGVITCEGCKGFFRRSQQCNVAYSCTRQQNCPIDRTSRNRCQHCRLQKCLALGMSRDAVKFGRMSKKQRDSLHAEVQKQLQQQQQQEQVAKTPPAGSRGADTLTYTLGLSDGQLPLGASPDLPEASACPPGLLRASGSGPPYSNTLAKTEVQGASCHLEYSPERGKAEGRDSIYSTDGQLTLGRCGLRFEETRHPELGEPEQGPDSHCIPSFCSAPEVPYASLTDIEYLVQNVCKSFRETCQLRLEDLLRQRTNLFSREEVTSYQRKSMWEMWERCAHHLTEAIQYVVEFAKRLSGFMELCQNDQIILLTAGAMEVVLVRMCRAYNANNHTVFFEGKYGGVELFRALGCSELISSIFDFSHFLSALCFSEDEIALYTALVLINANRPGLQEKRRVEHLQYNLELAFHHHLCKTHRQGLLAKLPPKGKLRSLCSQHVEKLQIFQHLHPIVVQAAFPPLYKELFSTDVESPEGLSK
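Compounds are pin-transferred onto Drosophila Schneider cells expressing a copper-inducible Gal4–ROR gamma transactivation domain fusion. After 1 hr, copper sulfate is added to 700 uM final; luciferase is read 20 hr later.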
Gal4-VP16 FLuc = counter-screen for ROR gamma inhibitors: Gal4-VP16 reporter; Drosophila S2 Gal4-VP16 UAS-luciferase, luminescence, 20 h; 3.5% of 310,000 active; Potency, µM (doses to about 53.6 µM), for the others: at the highest dose activity, negative = inhibition, actives largely listed as inhibitors;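 also: Gal4-VP16 expression switched on by copper sulfate through the metallothionein promoter; nearly all actives have a fitted effect of over 50% in size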
12-LOX inh = blocks human arachidonate 12S-lipoxygenase; 1.1% of 580,000 active; P18054; AID 1671190; purified 12hLO, xylenol orange hydroperoxide absorbance; Potency, µM (series often up to 108 µM), for inactives: at the top dose activity change, negative = inhibition, usual class: inhibitors
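Hydroperoxide product was detected by ferrous iron/xylenol orange as the 573 to 405 nm absorbance ratio. Arachidonic acid at 40 uM (final) was turned over for 30 min at room temperature by 150 nM human 12hLO, pH 7.0 Hepes buffer, after 15 min compound preincubation.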
* marks the source's active call; other numbers are inactive results; ? = inconclusive; . = no result given; [ ] = another dose, or the depositor's remark. Only some compounds are listed: those with a hit (about 15% of all), similar ones and a draw of the others. Calls follow the shape of the dose curve; as a rule, active = well fitted curve in the direction sought with a large enough effect; inconclusive = small, poorly fitted or top-dose-only effect, or another doubt; inactive = no such curve, though single readings can be large; an effect the other way counts as inactive or inconclusive. % is scaled to controls: 0 for no effect and ±100 for the full control effect; potency is read from the fitted curve at half-maximal effect.

SMILES	DT40 TDP1 no CPT	ELG1 DNA repair	TDP1 cell CPT	RORg inh	Gal4-VP16 FLuc	12-LOX inh
COc1ccc(C(=O)N2CCC(C(=O)N3CCCCCCNC(=O)CC3)CC2)cc1	.	.	.	.	.	39%
Cc1ccc(CN(C(=O)c2cc(=O)c3cc(Cl)c(C)cc3o2)c2ccccn2)o1	.	.	.	.	.	25µM*
O=C(NCc1ccc(F)cc1)c1ccc2c(c1)nnn2C1CCCC1	?	.	?	.	.	-4%
CN(Cc1cc(=O)n2cc(Cl)ccc2n1)Cc1ccc(F)cc1F	.	.	.	.	.	15%
Cc1cc(Cl)c(S(=O)(=O)N2CCCCCC2)cc1OCC(=O)NC1CCCCC1	1%	9.2µM*	-8%	-26%	-12%	-3%
COc1cccc(C(=O)NCCCNc2nc3cc(C)cc(C)c3cc2C#N)c1	26µM*	.	?	.	.	-13%
CCCc1c(C)c2cccc(C)c2[nH]c1=O	?	10%	?	22%[10 µM]	11%	172%
CNC(=O)c1cc(S(=O)(=O)NCc2ccncc2)ccc1OC	-27%	-13%	-26%	-5%	?	0%
COc1ccc(C(=O)NC(=S)N2CCC(C)CC2)cc1Br	?	15%	?	0.63µM*	0.89µM*	?
N#Cc1ccccc1S(=O)(=O)N1CCN(c2nc(-c3ccccc3)nc3ccccc23)CC1	11µM*	.	16µM*	.	.	-6%
O=C1C(c2ccc(F)cc2)N(Cc2ccc3c(c2)OCO3)C(=O)CN1C1CCCCCC1 (stereo not given)	15µM*	-12%	?	35%	-13%	1%
Cc1ccc([N+](=O)[O-])cc1NC(=S)NC(=O)C(C)(C)C	-5%	-3%	-3%	?	5%	?
OC1NC(=S)N(c2ccccc2)C1O (stereo not given)	-1%	17%	3%	-2%	3%	0%
Cc1cc2c(cc1C(=O)N1C[C@@H](C)[C@](O)(C3CCC3)C1)OCCO2	.	.	.	.	.	37%
O=C(/C=C/c1ccccc1)NC(=S)NNC(=O)c1ccco1	21µM*	?	?	4%	-2%	220%
O=C(c1ccc2c(=O)n(Cc3ccccc3)c(=S)[nH]c2c1)N1CCOCC1	-28%	-2%	-20%	?	?	1%
CCN(CC(=O)Nc1ccc(OC)cc1)C(=O)c1ccc2ccccc2c1	?	-1%	?	.	.	?
COC(=O)c1sc(NC(=O)c2c(C)noc2C)nc1C	4%	1%	5%	-10%	-7%	.
NCCSc1ncc(C(F)(F)F)cc1Cl	.	.	.	.	.	42%
CC(C)Oc1ccc(C(=O)NCC2Cc3cc(F)cc(-c4cnccn4)c3O2)cc1 (stereo not given)	?	.	?	.	.	12%
COCc1nncn1C1CCN(S(=O)(=O)c2ccc(Cl)c(C)c2)CC1	.	.	.	.	.	41%
COCC(=O)NC1CCC12CCN(Cc1cccc(OC)c1)CC2 (stereo not given)	.	.	.	.	.	77%
CCN1CCN(C(=O)c2ccc3c(c2)c(C)c(C)n3Cc2ccccc2)CC1	-43%	-9%	?	-2%	?	-23%
CCN(CC)CCNC(=O)CCc1ncc(-c2ccc(Cl)cc2)o1	.	.	.	.	.	-40%
COc1cccc(NC(=O)N2CCN(c3nc(-c4cccc(OC)c4)cs3)CC2)c1	5.2µM*	15µM*	5.2µM*	-1%	-9%	1%
COc1ccc2c(C(=O)NCc3ccc4c(c3)OCO4)c(-c3ccc(S(C)(=O)=O)cc3)sc2c1	16µM*	?	23µM*	.	.	-24%
